We go through twelve molecules from PubChem BioAssay (EPA / NIEHS).

Records with an inconclusive call do not appear. Active and inactive are the calls of the source. Rule for the calls, unless noted: active = hit-call score of the fitted dose curve at least 0.9, where 1 is the maximum; inactive = score below 0.9.

Read-out in assay [1]: Monokine induced gamma interferon (MIG), CXCL9 (gene 4283)
Kind of assay: BSK_SAg_MIG: BioMAP Diversity Plus: SAg Assay for Monokine induced gamma interferon (MIG) Biomarker Activity (AID 2283092). The settings on record: primary human HUVEC with PBMC; actives raise or lower the signal. The gist of the method: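 ELISA readout of MIG/CXCL9; primary human umbilical vein endothelial cells co-cultured with peripheral blood mononuclear cells; 24 h post-dose; gain/loss fit vs DMSO baseline.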

Assay [2] can be described thus: BSK_SAg_PBMCCytotoxicity: PBMC Cytotoxicity Assessment in the BioMAP Diversity Plus: SAg Assay (AID 2283093).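 For AC50: PBMC superantigen activated with SEB plus TSST-1 one hour after compound addition.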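 Note: PBMC viability measured as Alamar Blue reduction fluorescence at 546/580 nm; fitted both ways against DMSO so a hit may be loss or gain of signal.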 The settings on record: primary human HUVEC with PBMC. The essentials: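 Human umbilical vein endothelial cells co-cultured with PBMC; PBMC (75,000/well) pre-treated with compound 1 h, then activated with SEB and TSST-1 (20 ng/mL final each) for 90 h. Alamar Blue added 6 h, fluorescence 546/580 nm; bidirectional fit versus DMSO.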

Read-out in assay [3]: Interleukin-8 (IL8), CXCL8 (gene 3576)
The experiment in a line: BSK_SAg_IL8: BioMAP Diversity Plus: SAg Assay for Interleukin-8 (IL8) Biomarker Activity (AID 2283094). As to conditions: primary human HUVEC with PBMC; actives raise or lower the signal. The essentials:
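ELISA read-out of IL-8 in a primary human vascular co-culture (umbilical vein endothelium plus PBMC), taken 24 h after compound addition. Values derive from bidirectional fits against DMSO negative controls.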

The nature of assay [4]: BSK_SAg_Proliferation: Cell Proliferation Assessment in the BioMAP Diversity Plus: SAg Assay (AID 2283095).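 Note: relative cell number as total protein by SRB absorbance in sub-confluent culture.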 As to conditions: primary human HUVEC with PBMC. The essentials:
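Cells (endothelium plus PBMC, human primary) were dosed with chemical, cultured 96 h, fixed in 10% TCA and stained with 0.1% SRB. Absorbance at 560 nm gave relative protein, fitted bidirectionally relative to DMSO.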

Assay [5] in a line: BSK_SAg_SRB: Viability Assessment in the BioMAP Diversity Plus: SAg Assay (AID 2283096).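 Note: cells read one day after compound addition; hits may be either gain or loss of signal compared with DMSO.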 The settings on record: primary human HUVEC with PBMC. The gist of the method: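 Endothelial/PBMC primary human co-culture; compound 24 h; fix 10% TCA, stain 0.1% SRB, A560; protein content as cytotoxicity proxy; bidirectional curve fit, DMSO = baseline.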
Assay [6] has as its target human CYP1A1, CYP1A1 (gene 1543) (UniProt P04798). The experiment in a line: NVS_ADME_hCYP1A1: NovaScreen (NVS) CYP450-related Enzyme Activity (ADME) Assay for human CYP1A1 (AID 2283100; active = hit-call score of the fitted dose curve at least 0.9, where 1 is the maximum). The gist of the method: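 Chemicals were first tested in duplicate at 10 uM, and those passing a 30% inhibition threshold were rerun as concentration series topping at 20 uM. Fluorescence read-out of recombinant enzyme turnover after 1 h, relative to acetonitrile.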

Assay [7] concerns the target human CYP2A6, CYP2A6 (gene 1548) (UniProt P11509). Kind of assay: NVS_ADME_hCYP2A6: NovaScreen (NVS) CYP450-related Enzyme Activity (ADME) Assay for human CYP2A6 (AID 2283099; active = hit-call score of the fitted dose curve at least 0.9, where 1 is the maximum). The gist of the method: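 Compounds screened at 10 uM (duplicate) and, if active, titrated to a 20 uM top concentration against insect-cell-expressed CYP2A6. Loss of fluorescent product signal after 0.5 h, relative to acetonitrile baseline, indicates inhibition.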

The target in assay [8] is human Acid Phosphatase 1 (ACP1), ACP1 (gene 52) (UniProt P24666). Kind of assay: NVS_ENZ_hACP1: NovaScreen (NVS) Enzymatic Assay for human Acid Phosphatase 1 (ACP1) (AID 2283136; active = hit-call score of the fitted dose curve at least 0.9, where 1 is the maximum). The essentials:
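Recombinant enzyme expressed in Sf9 cells, tested cell-free; activity read by fluorescence with electrophoretic mobility shift separation of substrate and product, 1.5 h after dosing. Primary screen in duplicate at 25 uM, actives then run in concentration series; loss of signal versus DMSO.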

In assay [9] the target is human Beta-secretase (BACE), BACE1 (gene 23621) (UniProt P56817). The experiment in a line: NVS_ENZ_hBACE: NovaScreen (NVS) Enzymatic Assay for human Beta-secretase (BACE) (AID 2283140; active = hit-call score of the fitted dose curve at least 0.9, where 1 is the maximum;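 note: hits are inhibitors that reduce fluorescent substrate signal versus DMSO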). The gist of the method:
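Compounds were first tested in duplicate at 25 uM, then actives in concentration series, against recombinant BACE1 from SF9 cells. Enzyme activity was measured by fluorescence intensity 1 hour after dosing, with DMSO as negative control.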

The target of assay [10] is human CYP2C9, CYP2C9 (gene 1559) (UniProt P11712). Kind of assay: NVS_ADME_hCYP2C9: NovaScreen (NVS) CYP450-related Enzyme Activity (ADME) Assay for human CYP2C9 (AID 2283108; active = hit-call score of the fitted dose curve at least 0.9, where 1 is the maximum). The essentials: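 Cell-free assay of recombinant human CYP2C9 produced in Sf9 cells, with enzyme activity read by fluorescence intensity 0.75 h after compound addition. Loss of signal versus an acetonitrile negative control indicates inhibition. Primary screen used 10 uM in duplicate; actives were retested in concentration series.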
human CYP2C9, CYP2C9 (gene 1559), sequence (P11712 whole entry, looked up): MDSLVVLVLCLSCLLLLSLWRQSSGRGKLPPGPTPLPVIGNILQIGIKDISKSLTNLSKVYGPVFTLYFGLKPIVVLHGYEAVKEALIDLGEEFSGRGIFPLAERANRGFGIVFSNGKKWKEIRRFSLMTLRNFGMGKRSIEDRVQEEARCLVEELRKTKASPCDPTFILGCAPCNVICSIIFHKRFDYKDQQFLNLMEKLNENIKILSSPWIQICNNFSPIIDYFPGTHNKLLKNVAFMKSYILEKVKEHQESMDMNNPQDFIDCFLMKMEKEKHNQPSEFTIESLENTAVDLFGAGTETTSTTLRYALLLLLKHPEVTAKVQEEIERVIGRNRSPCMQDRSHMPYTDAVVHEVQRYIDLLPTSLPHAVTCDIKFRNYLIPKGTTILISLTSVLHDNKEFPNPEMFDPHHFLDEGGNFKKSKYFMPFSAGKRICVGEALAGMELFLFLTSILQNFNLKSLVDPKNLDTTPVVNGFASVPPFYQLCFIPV

In assay [11] the target is Cytochrome P450 3A4 (Homo sapiens) (UniProt P08684). Kind of assay: NVS_ADME_hCYP3A4: NovaScreen (NVS) CYP450-related Enzyme Activity (ADME) Assay for human CYP3A4 (AID 2283110; active = hit-call score of the fitted dose curve at least 0.9, where 1 is the maximum). The gist of the method: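 Cell-free assay using insect-cell-expressed human CYP3A4 with a fluorogenic substrate; fluorescence intensity was read 0.33 hour after dosing. Loss of signal relative to acetonitrile vehicle indicated inhibition. Primary single-concentration screen at 10 uM, in duplicate, then concentration series.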
Cytochrome P450 3A4 (Homo sapiens), sequence (P08684 whole entry, looked up): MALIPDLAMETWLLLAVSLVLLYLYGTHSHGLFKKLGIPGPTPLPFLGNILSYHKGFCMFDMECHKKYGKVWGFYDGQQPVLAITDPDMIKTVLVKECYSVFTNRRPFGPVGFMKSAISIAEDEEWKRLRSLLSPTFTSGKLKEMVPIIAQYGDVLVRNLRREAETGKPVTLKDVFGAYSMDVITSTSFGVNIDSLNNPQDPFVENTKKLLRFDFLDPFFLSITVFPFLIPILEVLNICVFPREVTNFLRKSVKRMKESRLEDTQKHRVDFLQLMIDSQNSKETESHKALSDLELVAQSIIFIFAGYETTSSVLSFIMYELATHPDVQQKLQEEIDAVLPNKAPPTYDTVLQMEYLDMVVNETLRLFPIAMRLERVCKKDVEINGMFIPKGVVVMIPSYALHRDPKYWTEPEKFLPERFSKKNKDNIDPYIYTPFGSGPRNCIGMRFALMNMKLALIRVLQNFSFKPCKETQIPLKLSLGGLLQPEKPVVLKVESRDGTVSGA

Assay [12] concerns the target Cytochrome P450 2C19 (Homo sapiens) (UniProt P33261). The experiment in a line: NVS_ADME_hCYP2C19: NovaScreen (NVS) CYP450-related Enzyme Activity (ADME) Assay for human CYP2C19 (AID 2283113; active = hit-call score of the fitted dose curve at least 0.9, where 1 is the maximum;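 note: potency for inhibition seen as loss of fluorescent signal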). The essentials:
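Compounds first screened in duplicate at 10 uM, then confirmed in concentration series. Insect-cell-expressed human CYP2C19 turned over a fluorogenic substrate, and fluorescence was read after 1 h. Inhibition taken as signal loss relative to acetonitrile.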

The target of assay [13] is human Caspase 4 (CASP4), CASP4 (gene 837) (UniProt P49662). Kind of assay: NVS_ENZ_hCASP4: NovaScreen (NVS) Enzymatic Assay for human Caspase 4 (CASP4) (AID 2283143; active = hit-call score of the fitted dose curve at least 0.9, where 1 is the maximum). The gist of the method: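 The cell-free assay used E. coli-expressed enzyme with a fluorogenic substrate, read 2 h after dosing. Signal loss was scored versus DMSO. Screening was in duplicate at 25 uM, then singleton concentration-response up to 50 uM.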
human Caspase 4 (CASP4), CASP4 (gene 837), sequence (P49662 whole entry, looked up): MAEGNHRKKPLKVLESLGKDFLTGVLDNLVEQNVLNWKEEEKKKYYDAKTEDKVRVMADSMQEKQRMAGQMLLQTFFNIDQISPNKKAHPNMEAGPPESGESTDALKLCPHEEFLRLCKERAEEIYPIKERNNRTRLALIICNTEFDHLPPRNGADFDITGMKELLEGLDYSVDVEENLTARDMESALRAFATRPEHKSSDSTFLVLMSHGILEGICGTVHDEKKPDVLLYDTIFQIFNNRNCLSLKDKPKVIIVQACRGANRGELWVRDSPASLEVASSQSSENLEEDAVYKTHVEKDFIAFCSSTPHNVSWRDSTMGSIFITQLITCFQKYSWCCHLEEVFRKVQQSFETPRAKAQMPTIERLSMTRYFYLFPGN

human CYP2A6, CYP2A6 (gene 1548), sequence (P11509 whole entry, looked up): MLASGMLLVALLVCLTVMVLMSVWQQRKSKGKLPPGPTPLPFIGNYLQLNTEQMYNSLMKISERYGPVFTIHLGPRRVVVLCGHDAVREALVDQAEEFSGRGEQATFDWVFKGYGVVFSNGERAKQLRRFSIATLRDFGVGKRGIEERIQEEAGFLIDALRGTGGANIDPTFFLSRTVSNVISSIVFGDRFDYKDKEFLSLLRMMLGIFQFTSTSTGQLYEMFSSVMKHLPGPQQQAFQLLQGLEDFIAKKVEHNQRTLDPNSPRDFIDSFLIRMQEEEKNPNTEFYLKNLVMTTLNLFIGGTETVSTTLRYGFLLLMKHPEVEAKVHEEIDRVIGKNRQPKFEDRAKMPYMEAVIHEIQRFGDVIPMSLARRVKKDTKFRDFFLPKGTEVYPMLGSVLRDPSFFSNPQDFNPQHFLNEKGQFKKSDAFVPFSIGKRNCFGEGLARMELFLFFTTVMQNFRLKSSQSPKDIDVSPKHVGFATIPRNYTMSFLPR
human Beta-secretase (BACE), BACE1 (gene 23621), sequence (P56817 whole entry, looked up): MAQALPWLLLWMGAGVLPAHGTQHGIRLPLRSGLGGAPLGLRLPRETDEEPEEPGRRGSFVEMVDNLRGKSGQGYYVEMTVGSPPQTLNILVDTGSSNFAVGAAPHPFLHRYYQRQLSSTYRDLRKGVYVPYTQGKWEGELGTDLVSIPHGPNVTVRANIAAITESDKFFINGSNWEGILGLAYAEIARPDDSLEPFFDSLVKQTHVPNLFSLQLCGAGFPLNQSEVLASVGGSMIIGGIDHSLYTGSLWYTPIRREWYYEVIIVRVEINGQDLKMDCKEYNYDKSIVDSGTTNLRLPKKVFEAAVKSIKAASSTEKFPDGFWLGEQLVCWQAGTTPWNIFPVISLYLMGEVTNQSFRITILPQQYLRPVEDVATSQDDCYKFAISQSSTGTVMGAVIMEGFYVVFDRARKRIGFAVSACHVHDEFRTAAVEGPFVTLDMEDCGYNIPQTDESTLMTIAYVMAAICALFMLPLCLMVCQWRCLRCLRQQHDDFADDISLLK
human Acid Phosphatase 1 (ACP1), ACP1 (gene 52), sequence (P24666 whole entry, looked up): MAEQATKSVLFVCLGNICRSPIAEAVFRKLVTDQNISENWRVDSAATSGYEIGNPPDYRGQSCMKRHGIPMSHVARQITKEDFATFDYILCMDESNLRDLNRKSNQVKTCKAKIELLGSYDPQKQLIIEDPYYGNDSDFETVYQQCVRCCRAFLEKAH
human CYP1A1, CYP1A1 (gene 1543), sequence (P04798 whole entry, looked up): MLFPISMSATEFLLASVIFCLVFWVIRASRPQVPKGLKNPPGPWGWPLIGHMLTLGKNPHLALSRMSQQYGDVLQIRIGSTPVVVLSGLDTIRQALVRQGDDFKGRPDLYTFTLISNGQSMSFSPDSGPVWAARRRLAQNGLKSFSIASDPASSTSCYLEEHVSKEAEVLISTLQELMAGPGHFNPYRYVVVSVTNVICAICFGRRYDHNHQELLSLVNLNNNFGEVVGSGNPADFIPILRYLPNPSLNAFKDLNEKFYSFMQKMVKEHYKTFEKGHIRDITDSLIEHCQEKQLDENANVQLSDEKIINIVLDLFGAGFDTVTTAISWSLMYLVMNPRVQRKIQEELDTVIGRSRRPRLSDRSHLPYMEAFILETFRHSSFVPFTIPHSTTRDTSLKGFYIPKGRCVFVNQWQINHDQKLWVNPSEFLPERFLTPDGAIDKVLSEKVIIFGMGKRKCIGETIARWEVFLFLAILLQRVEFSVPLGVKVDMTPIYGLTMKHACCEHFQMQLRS

In the case of `CCOC(=O)CC(CC(=O)OCC)(OC(C)=O)C(=O)OCC`, the outcome in [1], in assay [2], in assay [3], in assay [4] and in assay [5] was inactive.

For the molecule `COc1ccc2sc(C(=O)Nc3nnn[nH]3)c(OC(C)C)c2c1`, the half-maximal activity concentration (AC50) in assay [1] is 27.8 µM (active); in assay [2], 10 µM (active); in [3], 16.6 µM (active); in [4] it was 11.9 µM (active); in assay [5], 14.2 µM (active).

On to `CCNc1ccccc1`, for which the result in assay [1], in assay [2], in [3], in assay [4] and in assay [5] was inactive.

As for `O=C(O)CCN(C1(C(=O)NO)CCCC1)S(=O)(=O)c1ccc(Oc2ccc(F)cc2)cc1`, the result in [1], in assay [2], in [3], in assay [4] and in [5] was inactive.

On to `Fc1ccccc1[C@@H](F)COC1CCC(Nc2ncnc3[nH]ncc23)CC1` (stereo partly specified), for which the outcome in assay [1] and in [6] was inactive. Also, the half-maximal activity concentration (AC50) in assay [2] was 13.7 µM (active); in [3], 20 µM (active); in assay [4], 26.8 µM (active); in assay [5], 25.4 µM (active).

`CC(C)=CCC/C(C)=C/CO`: the outcome in assay [2], in [3], in assay [4] and in assay [5] was inactive.

Consider `CCCCC(CC)COC(=O)CCCCCCCCC(=O)OCC(CC)CCCC` (stereo unspecified), for which the outcome in assay [2], in [3], in assay [4] and in assay [5] was inactive.

On to `Cc1ccc(O)cc1`, for which the result in assay [2], in assay [3], in [4] and in assay [5] was inactive.

In the case of `Nc1nc2ncc(CNc3ccc(C(=O)N[C@@H](CCC(=O)O)C(=O)O)cc3)nc2c(=O)[nH]1`, the result in [1], in [2], in assay [3], in [4], in [5] and in assay [7] was inactive. Further, the molecule was classed as inactive in assay [8] and in assay [9].

Consider `CNS(=O)(=O)c1cc(C(=O)N2CCC(CCN3C4CCC3CC(n3c(C)nc5ccccc53)C4)(c3cccc(F)c3)CC2)c(Cl)cc1F` (stereo unspecified), for which the outcome in assay [1] and in assay [13] was inactive. Moreover, the half-maximal activity concentration (AC50) in assay [2] is 12.6 µM (active); in assay [3] it was 20 µM (active); in assay [4], 10.4 µM (active); in assay [5], 16.7 µM (active); in [10], 6.52 µM (active); in [11], 4.08 µM (active). Moreover, the AC50 in assay [12] was 6.01 µM (active).

With `COCCOCCOCCOC`, the result in assay [2], in [3], in [4] and in [5] was inactive.

With `CCN(C(=O)c1cc(C)cc(OC[C@H](C)Nc2ccncc2)c1)C(C)C`, the outcome in [1], in assay [2], in assay [3], in assay [4] and in [5] was inactive. For the same molecule, the AC50 in assay [10] was 4.5 µM (active); in assay [11], 2.87 µM (active).

By AC50 is commonly meant the midpoint of the concentration-response curve, whichever way the signal moves.
